About 5,700 (36%) of roughly 16,000 compounds were called active. Inconclusive results (about 24%) are left out. The list shows a part of the results. Values without a mark were called inactive. Calls come from the whole dose curve; as a rule, active = well fitted curve in the direction sought with a large enough effect; inconclusive = small, poorly fitted or top-dose-only effect, or effect the other way; inactive = no such curve, though single readings can be large or run the other way.

The term AC50 denotes the concentration giving half of the maximal activity seen.
% is set by controls: 0 for no effect and ±100 for the full control effect.

Cytochrome P450 1A2 (Homo sapiens), sequence (P05177 whole entry, looked up): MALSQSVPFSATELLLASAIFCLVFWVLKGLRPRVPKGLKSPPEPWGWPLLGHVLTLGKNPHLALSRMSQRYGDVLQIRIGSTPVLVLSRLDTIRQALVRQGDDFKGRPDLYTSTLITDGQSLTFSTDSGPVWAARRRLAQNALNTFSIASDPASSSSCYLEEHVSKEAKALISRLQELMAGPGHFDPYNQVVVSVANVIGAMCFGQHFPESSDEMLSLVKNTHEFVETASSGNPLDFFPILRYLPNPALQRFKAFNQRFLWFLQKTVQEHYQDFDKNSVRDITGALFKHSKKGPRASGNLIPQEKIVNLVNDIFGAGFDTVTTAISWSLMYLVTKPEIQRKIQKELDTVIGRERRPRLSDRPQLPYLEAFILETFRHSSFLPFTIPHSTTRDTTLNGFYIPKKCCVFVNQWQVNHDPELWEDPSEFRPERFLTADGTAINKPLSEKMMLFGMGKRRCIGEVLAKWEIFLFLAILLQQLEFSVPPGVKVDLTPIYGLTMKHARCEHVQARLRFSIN

The assay has as its target Cytochrome P450 1A2 (Homo sapiens) (UniProt P05177). As to the kind of experiment: Cytochrome panel assay with activity outcomes. Conditions: recombinant CYP, pro-luciferin dealkylation, luminescence, p450-cyp1a2; series mostly up to 57.1 µM.
Turning to `NC(=S)Nc1cc2ccccc2c2ccccc12`, the AC50 was 70.8 nM (active). The same measure, in the same setting: the result for `CCOC(=O)c1c(NC(=O)c2ccc(N3CCOCC3)c([N+](=O)[O-])c2)sc(C)c1C` reads “inactive”; that for `Cc1ccc(-c2ccc(=O)n(CC(=O)NCCN(C)C)n2)cc1`, “inactive”. On the same count and under the same terms, the result for `CC(C)c1cccc2nc3c(c(C(C)(C)C)c12)Cn1c-3cccc1=O` reads 12600 nM (active). On the same count and under the same terms, the same measure for `CN(Cc1ccco1)c1ncncc1-c1ccccc1Cl`: 25100 nM (active); for `CC(C)(Oc1ccc(CCNC(=O)c2ccc(Cl)cc2)cc1)C(=O)O`: “inactive”. As for `CCOc1ccc(OCC)c(-c2c(=O)n(OCc3ccccc3C(=O)OC)c3ccccc3[n+]2[O-])c1`, the AC50 result is “inactive”. Turning to `Cc1ccsc1-c1nc(-c2ccccc2)c(-c2ccccc2)[nH]1`, the AC50 is 1120 nM (active). On the same count and under the same terms, the same measure for `Oc1c(Cl)cc(C(c2cc(Cl)c(O)c(Cl)c2)C(c2cc(Cl)c(O)c(Cl)c2)c2cc(Cl)c(O)c(Cl)c2)cc1Cl`: 794 nM (active). With `N[C@@H](Cc1cc(CP(=O)(O)O)cc(-c2ccccc2Cl)c1)C(=O)O`, the AC50 entry was “inactive”.

As for `C[N@+]1(CCC(=O)c2ccccc2)CC[C@H]2CC[C@H](C2)C1`, the activity, negative = inhibition is -19% [at 11.4 µM].

For `COC(=O)[C@@H]1O[C@@H](SCCN)[C@@H](O)[C@H](O)[C@H]1O`, the activity, negative = inhibition was 10.2% [at 2.29 µM]. On to `COc1ccc(S(=O)(=O)N2CC3CCCN3c3ccc(C(F)(F)F)cc32)cc1` (stereo not given), for which the concentration at half-maximal activity (AC50) was 12600 nM (active).

For `O=C(O)c1ccccc1C(=O)NCc1ccc(F)cc1`, the AC50 was 5010 nM (active).

As to `COc1cc(C)cc(OC)c1/C=C\C(=O)O`, the activity, negative = inhibition is -6.92% [at 11.4 µM].

On to `Cc1ccc2occ(/C=C/C(=O)O)c(=O)c2c1`, for which the AC50 result is “inactive”. The same measure, in the same setting: the same measure for `c1cncc(-c2nccc(NCc3cccs3)n2)c1`: 200 nM (active); for `Cc1cc(N2CCOCC2)ncc1[N+](=O)[O-]`: 10000 nM (active). Regarding `CN(C)C(=O)c1ccc(-c2ccc3ncnc(Nc4ccccc4)c3c2)cc1`, the concentration at half-maximal activity (AC50) is 15800 nM (active). For `Cc1cccc(-n2nc([N+](=O)[O-])c(=NCc3cccnc3)n2O)c1`, the AC50 is 2000 nM (active).

As for `O=C(Nc1cc(Sc2ccccn2)cc([N+](=O)[O-])c1)c1ccc(Cl)cc1`, the concentration at half-maximal activity (AC50) is 2510 nM (active). Take `C[C@H](O/N=C1/[C@H]2O[C@@H]2[C@@H](O)[C@H]2[C@H]1CCn1c(=O)n(-c3ccccc3)c(=O)n12)c1cn([C@H]2COC[C@H]2O)nn1`: the activity, negative = inhibition was 4.91% [at 11.4 µM]. Take `Cc1ccccc1-c1ccc2ncnc(NC3CC3)c2c1`: the half-maximal activity concentration (AC50) is 126 nM (active).

Take `Cc1ccc(-c2cc(C(=O)NN=C3CCCC3)c3ccccc3n2)cc1`: the AC50 is 15800 nM (active). Still for that read-out and setting: the same measure for `COc1cccc(-c2ccc3ncnc(N(C)Cc4ccco4)c3c2)c1`: 1260 nM (active); for `Cc1ccc(Nc2ncccc2C(=O)NCc2cccs2)c(C)c1`: 1000 nM (active). The same measure, in the same setting: the result for `CCCc1cc(=O)oc2cc(OCc3nn[nH]n3)ccc12` reads 12600 nM (active). Regarding `N#CCCn1c(=O)c(-c2cc(F)cc(F)c2)nc2cnc(OCc3ccccc3)nc21`, the AC50 is 6310 nM (active). On the same count and under the same terms, the same measure for `CCOC(=O)C(NC(C)=O)C(=O)O` (stereo not given): “inactive”; for `NC(=S)Nc1ccc(Oc2ccc(NC(N)=S)cc2)cc1`: “inactive”; for `COc1ccc2c(C)cc(N3CCOCC3)nc2c1`: 2510 nM (active). On the same count and under the same terms, the result for `CCc1nnc(NS(=O)(=O)c2ccc(N=Cc3c(C)[nH]n(-c4ccc(C)cc4)c3=O)cc2)s1` reads “inactive”. The same measure, in the same setting: the same measure for `CCc1nc(SCC(=O)c2ccc(Cl)s2)c2oc3ccccc3c2n1`: 251 nM (active).

Take `C[C@@]12CC[C@@H]3c4ccc(O)cc4CC[C@H]3[C@H]1C[C@@H](O)[C@H]2O`: the AC50 entry was “inactive”. On to `C=CCn1c(C)c(C(C)=O)c(N2CCN(c3ccccc3)CC2)nc1=S`, for which the AC50 entry was “inactive”.

Regarding `COCCNc1nc(-c2cccc(OC)c2)nc2ccccc12`, the AC50 was 200 nM (active). Turning to `O=C(Nc1ccc(F)cc1)c1cc(S(=O)(=O)N2CCCCC2)cs1`, the AC50 is 17800 nM (active).

Turning to `COC(=O)Cc1c(C)nc2nc(NCc3ccccc3OC)[nH]n2c1=O`, the AC50 result was “inactive”. In the case of `CN1CCCC2(CCN(C(=O)c3cc(C(F)(F)F)cc(C(F)(F)F)c3)CC2)C1`, the AC50 result is “inactive”. `O=C(O)C1CCCCC1C(=O)Nc1ccccc1Cl` (stereo not given): the AC50 result was “inactive”. Consider `C/C(=N\OC(=O)c1ccccc1)c1cc(-c2ccc(Cl)cc2)no1`, for which the AC50 was 2820 nM (active). Still for that read-out and setting: the result for `O=S(=O)(NCCNC/C=C\c1ccc(Br)cc1)c1cccc2cnccc12` reads 2000 nM (active).

Consider `COc1ccc(CNC(=O)c2csc(Cc3ccc(Cl)cc3)n2)cc1`, for which the half-maximal activity concentration (AC50) is 891 nM (active).

Consider `CN(C)C(=O)c1ccc(-c2nccc(NCc3cccs3)n2)cc1`, for which the AC50 was 15800 nM (active).

On to `Cn1c(SCC(=O)N/N=C/C=C\c2ccco2)nc2ccccc21`, for which the AC50 was 2000 nM (active). Still for that read-out and setting: the same measure for `O=[N+]([O-])c1c(NCCO)cc(Sc2nc3ccccc3s2)c2nonc12`: 1000 nM (active).

Turning to `Cc1ccc(C(=O)c2cn(-c3ccc(F)c(Cl)c3)nn2)cc1`, the AC50 result is “inactive”. Take `COc1ncc2nc(-c3cc(F)cc(F)c3)c(=O)n(CCC#N)c2n1`: the AC50 is 6310 nM (active).

Regarding `O=C1NC(=O)[C@@](Cc2ccccc2)(c2cccnc2)N1`, the activity, negative = inhibition was -17.1% [at 2.29 µM]. Consider `Cc1cccc(C)c1NC(=O)CCN1C(=O)C2C3CCC(C3)C2C1=O` (stereo not given), for which the AC50 result was “inactive”. The same measure, in the same setting: the same measure for `Cc1cccc(C(=O)NC2CCN(C(=S)NCc3ccco3)CC2)c1`: “inactive”; for `Cc1c(Cl)cccc1Nc1ccccc1C(=O)O`: 3160 nM (active); for `Cc1cnc(CNc2ncnc3ccc(-c4ccccc4C)cc23)cn1`: 6310 nM (active). On the same count and under the same terms, the same measure for `C[C@@H]1C[C@@H]2[C@H]3CCC4=CC(=O)C=C[C@]4(C)[C@]3(F)[C@@H](O)C[C@]2(C)[C@@]1(O)C(=O)CO`: “inactive”.

Regarding `CC1(C)OCC([C@H](O)C2=CCCCC2=O)CO1`, the activity, negative = inhibition was -1.5% [at 11.4 µM]. Turning to `c1ccc([C@H](CCN2CCCC2)c2ccccn2)cc1`, the activity, negative = inhibition is -14.8% [at 11.4 µM]. As to `Cc1ccc(OCCCOc2cccc3cccnc23)cc1C`, the concentration at half-maximal activity (AC50) was 2820 nM (active). Still for that read-out and setting: the result for `O=C(c1ccco1)N1CCC2(CCN(Cc3nccs3)CC2)CC1` reads “inactive”. Still for that read-out and setting: the result for `Cc1cnc(CNc2ncnc3ccc(-c4ccoc4)cc23)cn1` reads 12600 nM (active). Same read-out and setting: the same measure for `O=C(CN1CCN(Cc2ccccc2)CC1)c1ccc(Br)cc1`: “inactive”.

(Values after PubChem BioAssay AID1851 (National Center for Advancing Translational Sciences (NCATS), 2009).)
